Assay results: the supplement of paper PMC4466140

B1: unnamed (peptide)
chain: EREKALPPIPFTTTL

Biological target: AgAbp1
Assay: SPOT peptide array binding signal intensity (averaged, normalized) (arbitrary units (background-subtracted, floor 0; scale differs between SH3 domains)); higher = stronger binding of the SH3 domain to the peptide
Summary of the method: (§1)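 To measure binding, SH3 domains from four yeast species were fused to GST, expressed in E. coli BL21(DE3) and purified on glutathione Sepharose. Each domain was incubated at 10 μg/ml overnight at 4°C on cellulose membranes with synthetic 15-mer peptides whose cysteines were replaced by serines. Anti-GST antibody, an HRP anti-mouse secondary and luminol were used for detection, and images were quantified with Genespotter. Reported binding signal is normalized, background-subtracted spot intensity averaged over replicates, in arbitrary units that differ between domains.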

Binder	SPOT peptide array binding signal intensity
B1	≤ 0

Biological target: AgBbc1
Assay: as above
Summary of the method: as §1

Binder	SPOT peptide array binding signal intensity
B1	≤ 0

Biological target: AgBem1-D1
Assay: as above
Summary of the method: as §1

Binder	SPOT peptide array binding signal intensity
B1	71

Biological target: AgBzz1-D1
Assay: as above
Summary of the method: as §1

Binder	SPOT peptide array binding signal intensity
B1	13

Biological target: AgBzz1-D2
Assay: as above
Summary of the method: as §1

Binder	SPOT peptide array binding signal intensity
B1	≤ 0

Biological target: AgCyk3
Assay: as above
Summary of the method: as §1

Binder	SPOT peptide array binding signal intensity
B1	2

Biological target: AgFus1
Assay: as above
Summary of the method: as §1

Binder	SPOT peptide array binding signal intensity
B1	5

Biological target: AgHof1
Assay: as above
Summary of the method: as §1

Binder	SPOT peptide array binding signal intensity
B1	132

Biological target: AgHse1
Assay: as above
Summary of the method: as §1

Binder	SPOT peptide array binding signal intensity
B1	0.5

Biological target: AgLsb1
Assay: as above
Summary of the method: as §1

Binder	SPOT peptide array binding signal intensity
B1	18

Biological target: AgLsb4
Assay: as above
Summary of the method: as §1

Binder	SPOT peptide array binding signal intensity
B1	3.5

Biological target: AgMyo5
Assay: as above
Summary of the method: as §1

Binder	SPOT peptide array binding signal intensity
B1	≤ 0

Biological target: AgNbp2
Assay: as above
Summary of the method: as §1

Binder	SPOT peptide array binding signal intensity
B1	≤ 0

Biological target: AgRvs167
Assay: as above
Summary of the method: as §1

Binder	SPOT peptide array binding signal intensity
B1	0.333

Biological target: AgSho1
Assay: as above
Summary of the method: as §1

Binder	SPOT peptide array binding signal intensity
B1	5670

Biological target: AgSla1-D1-D2
Assay: as above
Summary of the method: as §1

Binder	SPOT peptide array binding signal intensity
B1	≤ 0

Biological target: AgSla1-D3
Assay: as above
Summary of the method: as §1

Binder	SPOT peptide array binding signal intensity
B1	≤ 0

Biological target: CaAbp1-D1
Assay: as above
Summary of the method: as §1

Binder	SPOT peptide array binding signal intensity
B1	≤ 0

Biological target: CaAbp1-D2
Assay: as above
Summary of the method: as §1

Binder	SPOT peptide array binding signal intensity
B1	≤ 0

Biological target: CaBbc1
Assay: as above
Summary of the method: as §1

Binder	SPOT peptide array binding signal intensity
B1	≤ 0

Biological target: CaBem1-D1
Assay: as above
Summary of the method: as §1

Binder	SPOT peptide array binding signal intensity
B1	1.5

Biological target: CaBzz1-D1
Assay: as above
Summary of the method: as §1

Binder	SPOT peptide array binding signal intensity
B1	≤ 0

Biological target: CaBzz1-D2
Assay: as above
Summary of the method: as §1

Binder	SPOT peptide array binding signal intensity
B1	1.53e-05

Biological target: CaCyk3
Assay: as above
Summary of the method: as §1

Binder	SPOT peptide array binding signal intensity
B1	≤ 0

Biological target: CaFus1
Assay: as above
Summary of the method: as §1

Binder	SPOT peptide array binding signal intensity
B1	125

Biological target: CaHof1
Assay: as above
Summary of the method: as §1

Binder	SPOT peptide array binding signal intensity
B1	3

Biological target: CaHse1
Assay: as above
Summary of the method: as §1

Binder	SPOT peptide array binding signal intensity
B1	30

Biological target: CaLsb1
Assay: as above
Summary of the method: as §1

Binder	SPOT peptide array binding signal intensity
B1	0.5

Biological target: CaLsb4
Assay: as above
Summary of the method: as §1

Binder	SPOT peptide array binding signal intensity
B1	≤ 0

Biological target: CaMyo5
Assay: as above
Summary of the method: as §1

Binder	SPOT peptide array binding signal intensity
B1	0.5

Biological target: CaNbp2
Assay: as above
Summary of the method: as §1

Binder	SPOT peptide array binding signal intensity
B1	≤ 0

Biological target: CaRvs167
Assay: as above
Summary of the method: as §1

Binder	SPOT peptide array binding signal intensity
B1	2.67

Biological target: CaRvs167-3
Assay: as above
Summary of the method: as §1

Binder	SPOT peptide array binding signal intensity
B1	1

Biological target: CaSho1
Assay: as above
Summary of the method: as §1

Binder	SPOT peptide array binding signal intensity
B1	4810

Biological target: CaSla1-D1-D2
Assay: as above
Summary of the method: as §1

Binder	SPOT peptide array binding signal intensity
B1	≤ 0

Biological target: CaSla1-D3
Assay: as above
Summary of the method: as §1

Binder	SPOT peptide array binding signal intensity
B1	0.5

Biological target: ScAbp1
Assay: as above
Summary of the method: as §1

Binder	SPOT peptide array binding signal intensity
B1	≤ 0

Biological target: ScBbc1
Assay: as above
Summary of the method: as §1

Binder	SPOT peptide array binding signal intensity
B1	1

Biological target: ScBem1-D1
Assay: as above
Summary of the method: as §1

Binder	SPOT peptide array binding signal intensity
B1	≤ 0

Biological target: ScBzz1-D1
Assay: as above
Summary of the method: as §1

Binder	SPOT peptide array binding signal intensity
B1	≤ 0

Biological target: ScBzz1-D2
Assay: as above
Summary of the method: as §1

Binder	SPOT peptide array binding signal intensity
B1	2

Biological target: ScCyk3
Assay: as above
Summary of the method: as §1

Binder	SPOT peptide array binding signal intensity
B1	5

Biological target: ScFus1
Assay: as above
Summary of the method: as §1

Binder	SPOT peptide array binding signal intensity
B1	2

Biological target: ScHof1
Assay: as above
Summary of the method: as §1

Binder	SPOT peptide array binding signal intensity
B1	66

Biological target: ScHse1
Assay: as above
Summary of the method: as §1

Binder	SPOT peptide array binding signal intensity
B1	≤ 0

Biological target: ScLsb1
Assay: as above
Summary of the method: as §1

Binder	SPOT peptide array binding signal intensity
B1	≤ 0

Biological target: ScLsb2
Assay: as above
Summary of the method: as §1

Binder	SPOT peptide array binding signal intensity
B1	≤ 0

Biological target: ScLsb3
Assay: as above
Summary of the method: as §1

Binder	SPOT peptide array binding signal intensity
B1	≤ 0

Biological target: ScLsb4
Assay: as above
Summary of the method: as §1

Binder	SPOT peptide array binding signal intensity
B1	0.5

Biological target: ScMyo3
Assay: as above
Summary of the method: as §1

Binder	SPOT peptide array binding signal intensity
B1	≤ 0

Biological target: ScMyo5
Assay: as above
Summary of the method: as §1

Binder	SPOT peptide array binding signal intensity
B1	≤ 0

Biological target: ScNbp2
Assay: as above
Summary of the method: as §1

Binder	SPOT peptide array binding signal intensity
B1	≤ 0

Biological target: ScPex13
Assay: as above
Summary of the method: as §1

Binder	SPOT peptide array binding signal intensity
B1	86.8

Biological target: ScRvs167
Assay: as above
Summary of the method: as §1

Binder	SPOT peptide array binding signal intensity
B1	3.5

Biological target: ScSho1
Assay: as above
Summary of the method: as §1

Binder	SPOT peptide array binding signal intensity
B1	7050

Biological target: ScSla1-D1-D2
Assay: as above
Summary of the method: as §1

Binder	SPOT peptide array binding signal intensity
B1	≤ 0

Biological target: ScSla1-D3
Assay: as above
Summary of the method: as §1

Binder	SPOT peptide array binding signal intensity
B1	≤ 0

Biological target: SpAbp1-D1
Assay: as above
Summary of the method: as §1

Binder	SPOT peptide array binding signal intensity
B1	≤ 0

Biological target: SpBbc1
Assay: as above
Summary of the method: as §1

Binder	SPOT peptide array binding signal intensity
B1	≤ 0

Biological target: SpBzz1-D1
Assay: as above
Summary of the method: as §1

Binder	SPOT peptide array binding signal intensity
B1	61

Biological target: SpBzz1-D2
Assay: as above
Summary of the method: as §1

Binder	SPOT peptide array binding signal intensity
B1	≤ 0

Biological target: SpCyk3
Assay: as above
Summary of the method: as §1

Binder	SPOT peptide array binding signal intensity
B1	3.5

Biological target: SpHof1
Assay: as above
Summary of the method: as §1

Binder	SPOT peptide array binding signal intensity
B1	1190

Biological target: SpHof1-2
Assay: as above
Summary of the method: as §1

Binder	SPOT peptide array binding signal intensity
B1	1870

Biological target: SpHof1-3
Assay: as above
Summary of the method: as §1

Binder	SPOT peptide array binding signal intensity
B1	3060

Biological target: SpHse1
Assay: as above
Summary of the method: as §1

Binder	SPOT peptide array binding signal intensity
B1	29.2

Biological target: SpLsb1
Assay: as above
Summary of the method: as §1

Binder	SPOT peptide array binding signal intensity
B1	≤ 0

Biological target: SpLsb4
Assay: as above
Summary of the method: as §1

Binder	SPOT peptide array binding signal intensity
B1	7

Biological target: SpMyo1
Assay: as above
Summary of the method: as §1

Binder	SPOT peptide array binding signal intensity
B1	32.5

Biological target: SpNbp2
Assay: as above
Summary of the method: as §1

Binder	SPOT peptide array binding signal intensity
B1	≤ 0

Biological target: SpPex13
Assay: as above
Summary of the method: as §1

Binder	SPOT peptide array binding signal intensity
B1	1

Biological target: SpRvs167
Assay: as above
Summary of the method: as §1

Binder	SPOT peptide array binding signal intensity
B1	38.7

Biological target: SpSla1-D1-D2
Assay: as above
Summary of the method: as §1

Binder	SPOT peptide array binding signal intensity
B1	9

Biological target: SpSla1-D3
Assay: as above
Summary of the method: as §1

Binder	SPOT peptide array binding signal intensity
B1	0.5
